The record followed here is PubChem BioAssay AID2289 (National Center for Advancing Translational Sciences (NCATS), 2010).

About 3,300 (0.97%) of roughly 340,000 compounds were called active. Another 9% or so got no clear call; they are omitted. The call rests on the fitted dose curve; in most records, active means well fitted inhibition curve with a large enough effect; inconclusive means small, poorly fitted or top-dose-only effect, or effect the other way; inactive means flat fitted curve, though single readings scatter. The list shows a part of the results.
Potency means the concentration at half of the fitted maximal effect.

The experiment is described as follows: qHTS Assay for Modulators of miRNAs and/or Inhibitors of miR-21. Further: nearly all actives have a fitted effect of over 55% in size. Particulars: HeLa miR-21-FLuc reporter, luciferase luminescence, 48 h; actives lower the signal. The procedure, abridged:
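Using DMEM plus 10% FBS, HeLa miR-21-FLuc cells are incubated with test compounds (final up to about 40uM) for 48 hours; firefly luciferase signal is then imaged following reagent-mediated lysis.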
For orientation: In qHTS, concentration-response curves come from the screen itself.
With `Cc1ccc(Nc2cc(C)nc(-c3ccccc3)n2)cc1`, the Potency was 7.36 µM (active). Next, `O=C(Nc1ccccc1Cl)c1ccc(-c2ccccn2)s1`: 0.826 µM (active); `COc1ccc(COc2ccc3c(C)cc(=O)oc3c2)cc1`: 2.33 µM (active). Next, `Cc1ccccc1C(=O)O/N=C(\N)c1ccncc1`: 6.56 µM (active); `Cc1nc2cc(-c3ccc(Cl)cc3)nn2c(NCCN(C)C)c1C`: 5.85 µM (active); `COc1ccc(-c2csc(N3CCSCC3)n2)cc1`: 10.4 µM (active).

With `Cc1ccc(C2=N/C(=C\N3CCCCC3)C(=O)O2)cc1`, the Potency is 1.65 µM (active). In the case of `Cc1cc(/C=C(\C#N)C(=O)Nc2ccccc2)c(C)n1-c1cccnc1` it was 1.65 µM (active). `COC(=O)c1ccc(COc2ccccc2/C=C(\C#N)C(=O)Nc2ccc(C)cc2)cc1`: the Potency is 7.36 µM (active). Next, `CCCOc1ccccc1/C=C(\C#N)C(=O)Nc1cccnc1`: 8.26 µM (active). In the case of `COc1ccc(N=Nc2c(C)n[nH]c2C)cc1` it was 10.4 µM (active).

Regarding `COc1ccc(N=Nc2c(C)[nH][nH]c2=O)cc1`, the Potency was 10.4 µM (active). Next, `CCOC(=O)c1ccc2[nH]c3c(c2c1)CCCC3NC=O` (stereo not given): 16.5 µM (active); `O=C(Cc1ccccc1F)Nc1ccc2c(c1)CCC2`: 3.29 µM (active). Next, `O=C(Cc1ccc2c(c1)CCCC2)Nc1ccc2ccccc2c1`: 13.1 µM (active). In the case of `O=C(Cc1ccccc1F)Nc1ccc(SC(F)F)cc1` it was 2.07 µM (active); in that of `COc1ccc2c(c1OC)C(=O)OC2Nc1nc(-c2cc3cc(Br)ccc3oc2=O)cs1` (stereo not given), 5.85 µM (active); in that of `Cc1cc(C(=O)CSc2ncccn2)c(C)n1-c1cccc(F)c1`, 0.736 µM (active). With `COc1cc(O)c2c(=O)c3c(OC)c(O)ccc3oc2c1`, the Potency is 13.1 µM (active).

For the molecule `COc1ccc(C(=O)Cn2c(=N)n(C)c3ccccc32)cc1`, the Potency is 0.736 µM (active). Regarding `CCn1c(=N)n(CC(=O)c2ccc(Cl)c(Cl)c2)c2ccccc21`, the Potency is 6.56 µM (active). For the molecule `CCOc1cc(C2NN=C(c3ccc(C)cc3)S2)ccc1O` (stereo not given), the Potency was 4.65 µM (active). Next, `COc1ccc(C2NN=C(c3ccc(C)cc3)S2)cc1` (stereo not given): 1.17 µM (active); `Cc1ccc(N/N=C(\C#N)C(=N)N2CCCCC2)cc1`: 0.521 µM (active). Next, `N#C/C(=N\Nc1ccc(Cl)cc1)C(=N)N1CCCCCC1`: 0.585 µM (active). In the case of `N#C/C(=N\Nc1ccc(Br)cc1)C(=N)N1CCOCC1` it was 7.36 µM (active); in that of `CCN(CC)C(=N)/C(C#N)=N/Nc1ccc(C)cc1`, 3.29 µM (active). With `Cc1ccc(N/N=C(\C#N)C(=N)N2CCOCC2)cc1`, the Potency is 10.4 µM (active).

With `N#C/C(=N\Nc1ccccc1F)C(=N)N1CCCCC1`, the Potency is 1.65 µM (active). Next, `N#C/C(=N\Nc1ccccc1)C(=N)N1CCCCCC1`: 2.07 µM (active); `COc1ccc(N/N=C(\C#N)C(=N)N2CCCCC2)cc1`: 4.65 µM (active). Next, `CCN=c1scc(-c2ccco2)n1/N=C/c1ccc(O)cc1`: 4.14 µM (active).

`Fc1ccc(OCc2nc(-c3cccs3)no2)cc1`: the Potency was 6.56 µM (active). Next, `c1ccc(OCc2nc(-c3cccs3)no2)cc1`: 13.1 µM (active); `O=[N+]([O-])c1ccccc1OCc1nc(-c2cccs2)no1`: 2.61 µM (active); `COc1ccc(-c2nc3cc([N+](=O)[O-])ccc3o2)cc1`: 0.293 µM (active). Next, `Cc1ccc2oc(-c3ccccc3)nc2c1`: 6.56 µM (active); `COc1cc(OC)cc(-c2nc3cc(C)ccc3o2)c1`: 1.65 µM (active).

On to `COc1cc(/C=C/c2ccc(O)cc2)cc(OC)c1`, for which the Potency was 2.93 µM (active). Next, `Cc1c(C(=O)OC2CCC(C)CC2)[nH]c2c1C(=O)CCC2` (stereo not given): 0.464 µM (active). With `CCC(=O)Nc1ccc(-c2ccc(N3CCCCC3)nn2)cc1`, the Potency is 4.14 µM (active). Take `O=C(CSCc1ccccc1)N=Nc1c(O)[nH]c2ccccc12`: the Potency was 16.5 µM (active).

On to `COc1cc(Cl)ccc1OCc1cc(C(=O)N2C[C@H]3CC[C@H]2C3)no1`, for which the Potency is 5.21 µM (active). Consider `Cc1nn(-c2ccccc2)c(Cl)c1/C=N/NC(=O)c1ccco1`, for which the Potency was 3.29 µM (active). In the case of `CCOC(=O)c1cc(-c2ccccc2)sc1N` it was 18.5 µM (active); in that of `O=C(O)c1cccc(N/N=C/c2cccs2)c1`, 0.0826 µM (active); in that of `CCCCC#Cc1ccc2c(c1)COc1c3ccccc3nn1-2`, 2.07 µM (active). As to `CCOC(=O)c1cnc(-c2ccccc2)nc1N(C)C`, the Potency is 7.36 µM (active). Next, `COc1ccc(OCCN2C(=O)c3cccc(N)c3C2=O)cc1`: 14.7 µM (active). In the case of `CCN(CC)c1nc(C)nc2c1cnn2CCc1ccccc1` it was 5.85 µM (active); in that of `Clc1ccc(-c2nnc(N3CCOCC3)o2)cc1`, 18.5 µM (active).

Consider `O=C(CSc1nnc(C2CCCCC2)o1)Nc1ccccc1Cl`, for which the Potency is 7.36 µM (active).

Regarding `CC(=O)c1cccc(OCc2cc(C(=O)N3C[C@H]4CC[C@H]3C4)no2)c1`, the Potency is 5.21 µM (active). In the case of `Cc1cc(C(=O)N/N=C/c2c(C)nn(-c3ccccc3)c2C)c(C)o1` it was 8.26 µM (active); in that of `O=C(Nc1ccccc1O)c1ccc(NC(=O)C2CC2)cc1`, 6.56 µM (active); in that of `O=C(Nc1ccccc1[N+](=O)[O-])C1COc2ccccc2O1` (stereo not given), 3.29 µM (active). In the case of `O=C(CSc1ncnc2ccccc12)c1ccc2c(c1)OCCO2` it was 2.07 µM (active); in that of `CNc1oc(-c2ccc(Cl)cc2)nc1C#N`, 3.29 µM (active). Take `CCOc1ccc(-c2cn(-c3ccc(OC)cc3)c(SC)n2)cc1`: the Potency is 2.93 µM (active). In the case of `COc1ccccc1NC(=O)c1ccc2[nH]c(C)c(C)c2c1` it was 5.21 µM (active); in that of `COc1cccc(C(=O)Nc2cc3c(cc2Br)OCCCO3)c1`, 2.07 µM (active).

For the molecule `Cc1ccc2oc(C(=O)NCCCN3CCOCC3)c(C)c2c1`, the Potency is 2.93 µM (active). In the case of `O=C(Nc1ccc(N2CCOCC2)cc1)c1nc2ccccc2s1` it was 0.0826 µM (active); in that of `CCOc1ccc(-c2cn3ccccc3n2)cc1[N+](=O)[O-]`, 2.93 µM (active). Turning to `O=c1c2cn[nH]c2[nH]c(=S)n1-c1ccccc1F`, the Potency is 0.927 µM (active).
